HepG2 tox: kills HepG2 cells in TGF-b inhibitor counter-screen; HepG2 CAGA-GFP viability, ATP luminescence, 18 h; Potency, µM (titrated, usually from 46.1 µM), without a hit: at the top dose activity change, negative = cytotoxicity, actives largely listed as cytotoxic; hit rate 0.76% among 410,000; AID 588856; also: potency is read from the fitted curve at half-maximal effect
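CellTiter-Glo luminescence gave cytotoxicity after 18 hours at 37 degrees C. The cells were HepG2 CAGA-GFP in 1% FBS DMEM, stimulated with 500 pg/mL TGF-beta after compound addition. %Activity was normalised to no-cell wells (complete cell-killing) and DMSO (no toxicity), and curves were fitted and classified.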
TDP1 inh: TDP1 (human) enzyme inhibition; Q9NUW8; recombinant TDP1, AlphaScreen DNA substrate cleavage; Potency, µM (doses to about 130 µM), without a hit: at the top dose activity change, negative = inhibition, most hits filed as inhibitors; hit rate 0.28% among 350,000; AID 485290; also: potency is read from the fitted curve at half-maximal effect; % is scaled to controls: 0 for no effect and ±100 for the full control effect; nearly all actives have a fitted effect of over 40% in size
Target sequence (Q9NUW8 whole entry, looked up): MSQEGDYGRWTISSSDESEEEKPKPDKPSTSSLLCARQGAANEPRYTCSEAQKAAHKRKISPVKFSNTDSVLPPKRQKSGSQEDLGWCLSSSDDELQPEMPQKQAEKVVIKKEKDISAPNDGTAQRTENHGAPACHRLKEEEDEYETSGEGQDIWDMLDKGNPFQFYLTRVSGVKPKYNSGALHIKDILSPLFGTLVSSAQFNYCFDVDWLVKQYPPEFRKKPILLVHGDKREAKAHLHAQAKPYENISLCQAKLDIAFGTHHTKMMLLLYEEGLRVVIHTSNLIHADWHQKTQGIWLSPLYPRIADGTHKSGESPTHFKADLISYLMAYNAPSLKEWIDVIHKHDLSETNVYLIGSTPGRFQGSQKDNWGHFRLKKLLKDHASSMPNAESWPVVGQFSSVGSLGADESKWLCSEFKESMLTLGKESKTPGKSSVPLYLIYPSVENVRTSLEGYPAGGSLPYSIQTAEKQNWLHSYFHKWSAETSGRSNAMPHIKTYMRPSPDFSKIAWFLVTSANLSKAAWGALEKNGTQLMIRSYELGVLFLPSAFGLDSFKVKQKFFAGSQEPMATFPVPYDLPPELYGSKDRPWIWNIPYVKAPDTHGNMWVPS
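Enzyme-compound mixtures sat 15 min at room temperature, followed by a 5 min reaction with 15 nM final substrate and 10 min with AlphaScreen beads. Recombinant human Tdp1 was used at 1 nM final.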
TDP1 cell CPT: growth inhibition of DT40 Tdp1-/-;hTDP1 cells with camptothecin (screen for TDP1 inhibitors); chicken DT40 Tdp1-/-;hTDP1 cells + 20 nM CPT, ATP luminescence, 48 h; Potency, µM (titrated, usually from 46.2 µM), for inactives: at the highest dose activity change, negative = growth inhibition, most hits filed as inhibitors; hit rate 12% among 420,000; AID 686979; also: potency is read from the fitted curve at half-maximal effect; % is scaled to controls: 0 for no effect and ±100 for the full control effect; nearly all actives have a fitted effect of over 55% in size
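Chicken DT40 Tdp1-/- cells complemented with human TDP1, 400 cells/well, exposed to compounds plus 20 nM camptothecin for at least 48 h at 37 C; viability read as ATP content by CellTiter-Glo luminescence.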
TGFb SMAD3 inh: inhibitors of TGF-b signaling; HepG2 CAGA-GFP TGF-b/SMAD3 reporter, GFP fluorescence, 18 h; TGF-beta stimulated, 500 pg/mL final; hit rate 1.2% among 410,000; Potency, µM (series often up to 46.1 µM), without a hit: at the top dose activity, negative = inhibition, hits mostly inhibitors; AID 588855; also: potency is read from the fitted curve at half-maximal effect; % is scaled to controls: 0 for no effect and ±100 for the full control effect; nearly all actives have a fitted effect of over 65% in size
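GFP signal (ex488/em500-530) from TGF-beta-stimulated HEPG2 CAGA-GFP cells, 500 pg/mL final, 18 h at 37 degrees C in DMEM plus 1% FBS, normalized to unstimulated and DMSO-stimulated controls.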
IL-1B inflam inh: inflammasome signaling inhibition, IL-1 beta readout; THP-1 LPS/ATP IL-1B secretion, AlphaLISA, 16 h; stronger effect = lower value; activity change, % at 57.5 µM; hit rate 4.7% among 360,000; in the data active = activity change below about -50%; inconclusive = mostly about -30% to -49%; also: % is scaled to controls: 0 for no effect and ±100 for the full control effect
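THP-1 cells pretreated 1 hr with compounds (up to 57.5 uM final), then stimulated with LPS (250 ng/mL final) plus ATP (1.25 mM final); secreted IL-1B measured by AlphaLISA after 16 hr, decreased signal indicating inhibition.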
DT40 TDP1 no CPT: qHTS for Inhibitors of human tyrosyl-DNA phosphodiesterase 1 (TDP1): qHTS in cells in absence of CPT. DT40 Tdp1-/- hTDP1 cells, no CPT, ATP luminescence, 48 h. Potency, µM (top dose mostly 46.2 µM), without a hit: top-dose activity change, negative = growth inhibition, usual class: inhibitors. hit rate 15% among 420,000. AID 686978, 2013; also: potency is read from the fitted curve at half-maximal effect; % is scaled to controls: 0 for no effect and ±100 for the full control effect; nearly all actives have a fitted effect of over 55% in size
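Compound effects on proliferation are scored in DT40 Tdp1-/-;hTDP1 cells in the absence of CPT. ATP levels (CellTiter-Glo luminescence) are recorded after a ≥48 hr, 37 °C incubation.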
Active calls of the source: *; ? = inconclusive; . = no result given; [ ] = dose if it differs, or a comment. A selection: hits, their analogues and other compounds. The true share with any hit is near 19%. Unless noted, calls follow the shape of the dose curve; as a rule, active = well fitted curve in the direction sought with a large enough effect; inconclusive = small, poorly fitted or top-dose-only effect, or another doubt; inactive = no such curve, though single readings can be large; an effect the other way counts as inactive or inconclusive.

SMILES	HepG2 tox	TDP1 inh	TDP1 cell CPT	TGFb SMAD3 inh	IL-1B inflam inh	DT40 TDP1 no CPT
COc1cccc(CN2CCCC(N3CCc4ccccc4C3)C2)c1O (configuration not stated)	-10%	3%	2%	3%	-5	-25%
O=C(NC(=S)Nc1ccc(S(=O)(=O)N2CCCCCC2)cc1)c1cccs1	-5%	7%	?	2%	20	21µM*
CC(C)C[C@H]1CNC(=O)C(=O)N1C[C@H]1CCCN1C[C@H](CC(C)C)N1C[C@H](Cc2ccccc2)N(CC2CCCCC2)C(=O)C1=O	.	.	-2%	.	9	3%
C#CC(C)(O)C1CC(CC(=O)O)C1(C)C (configuration not stated)	-2%	.	37%	-10%	-4	-10%
COC(=O)c1cn(CCC#N)nc1-c1ccc2ccccc2c1	1%	.	8%	-3%	-51*	-3%
COc1cc2c(cc1NC(=O)c1ccccc1C)n(C)c(=O)n2C	-5%	2%	?	1%	.	?
O=C(/C=C/c1ccccc1)NNC(=O)C1CC1	-102%	4%	-11%	14µM*	-17	-36%
Cc1cccc(N2CCN(C3C(=O)Nc4ccccc4-n4nnnc43)CC2)c1C (configuration not stated)	.	.	12µM*	.	29	7.3µM*
COc1ccccc1NC(=O)CSc1nc2ncccc2[nH]1	-3%	1%	-7%	-1%	7	-14%
Cc1ccccc1OCC(=O)Nc1ccccc1-c1ccccc1	1%	8%	-16%	-11%	37	6.5µM*
O=C(NCCc1ccccc1)c1ccc(CSc2nc3ccncc3n2Cc2ccc(F)cc2)cc1	-28%	0%	?	?	.	16µM*
COc1cccc(CN2CCN(S(=O)(=O)c3ccc(Cl)s3)CC2)c1	-3%	-3%	3%	-8%	-51*	-4%
CCN1CCN(c2ccc(NC(=O)c3ccco3)cc2)CC1	0%	1%	3%	0%	-12	20%
CC(=O)N1CCC(C(=O)Nc2nnc(C(C)C)s2)CC1	-15%	.	16%	-27%	.	14%
CCCCCC/C=C/c1ccc(OC)c(C2C3C=CCC(C)C3C(=O)N2Cc2ccccc2)c1 (configuration not stated)	6%	9%	.	1%	.	.
Nc1c(C(=O)N/N=C/c2cccnc2)oc2nc(-c3ccco3)cc(-c3ccco3)c12	-48%	7%	2.9µM*	21%	-11	0.46µM*
O=S(=O)(c1ccccc1)c1nc(-c2cccc(Cl)c2)oc1N1CCOCC1	-23%	9%	?	4%	-19	18µM*
COc1cccc2c1C1COC3C4CC(C(=O)O)C(C(C2)N13)N4C (configuration not stated)	-45%	.	5.2µM*	?	-22	12µM*
COc1cc(/C=C/C(=O)OCC(=O)Nc2cc(S(=O)(=O)N3CCOCC3)ccc2Cl)cc(OC)c1OC	-16%	1%	?	1%	-26	?
Cc1ccc(NC(=O)c2c(C)cc(C)nc2SCC(=O)Nc2ccc(Br)cc2)cc1	-13%	-5%	?	?	.	?
CCCCN(CCCC)Cc1ccc(C(=O)NNC(=O)Nc2ccc(F)cc2)o1	18µM*	5%	?	0%	-18	?
CN(C)c1ccc(/C=C/c2ccnc3cc(Cl)cc(Cl)c23)cc1	1%	.	?	6%	.	?
CC(C)(C)OC(=O)N1CCC(c2c(C(=O)N3CCN(c4ncccn4)CC3)cnn2-c2ccc(F)cc2F)CC1	-14%	1%	?	-16%	.	?
Cc1nc(NC(=O)CCl)sc1C(=O)N(C)C	-30%	1%	13µM*	-17%	-81*	15µM*
CC(/C=C/c1ccccc1)=N\NC(=O)CCc1ccccc1	-5%	1%	-14%	1%	0	-2%
SMILES	HepG2 tox	TDP1 inh	TDP1 cell CPT	TGFb SMAD3 inh	IL-1B inflam inh	DT40 TDP1 no CPT
O=c1c2c(nc3cc(-c4ccc(Br)cc4)[nH]n13)CCCC2	-28%	0%	?	-6%	-61*	?
COc1ccc(CCNC(=O)c2cc(Cl)nc3ccccc23)cc1	-15%	8%	?	0%	44	-1%
COc1ccc(/C=N/NC(=O)CN2CCCc3ccccc32)c(OC)c1	-28%	.	8%	-17%	21	?
CN(Cc1ccc(C#CCCO)cc1)CC1CCCN(CCc2ccc(Cl)cc2)C1 (configuration not stated)	-41%	.	18µM*	?	-29	15µM*
O=C(Nc1cccc(Cl)c1)N1Cc2ccccc2Oc2ncccc21	-9%	0%	-9%	.	.	?
Cc1nc2c(C(=O)N3CCN(C)CC3)cnn2c(C)c1Cc1ccc(Cl)cc1	1%	7%	-19%	-12%	-7	-9%
Cc1ccc2sc(NNC(=O)c3cc(-c4cccs4)nc4ccccc34)nc2c1C	.	9%	.	.	.	.
COc1ccc(NC(=O)NCCCN2CCC(Cc3ccccc3)CC2)cc1	14%	.	?	7%	?	?
CC(=O)Nc1ccccc1-c1nc2ccccc2n(CC(=O)c2ccc(C)c(C)c2)c1=O	-7%	3%	21µM*	22%	.	?
Cc1onc(-c2c(F)cccc2Cl)c1C(=O)NC(C)c1ccccc1 (configuration not stated)	-2%	.	-1%	-10%	2	?
CCCN(CCC)C(=O)Cn1c(=O)n(-c2cccc(OC)c2)c(=O)c2c3c(sc21)CCCC3	-5%	5%	?	-11%	.	?
Cc1ccccc1S(=O)(=O)N1C[C@H]2CON(C)[C@H]2C[C@H]1c1cccc(N2CCOCC2)c1	3%	.	-11%	0%	-9	-16%
CCCCCCCCCCCC[n+]1ccc(C)c2ccccc21	-30%	.	2µM*	?	.	2µM*

Compound activity: PubChem, National Center for Advancing Translational Sciences (NCATS)
